Measured values from the supplement of paper PMC10849652.
The full data set covers some 8,800 targets. This sample favours those with a hit. About 0.5% of all pairs of compound and target were hits. Values without a mark were called inactive.

Columns and labels:
Experiment in all cases: log2 fold change, soluble protein after heating vs DMSO (PISA); higher = thermal stabilisation; K562 lysate, 10 uM; active = over 0.2 and 3.5 SD of the protein, either way, in both replicates (recomputed)
[1] = compound: NCC(=O)Nc1ccc(-n2nc(C(F)(F)F)cc2-c2ccc3c(ccc4ccccc43)c2)cc1
Procedure, shortened: (§1)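 Pellets of K562 cells were dounce-homogenised in PBS pH 7.4 with 1 mM MgCl2, and the crude extract was held at 1 mg/mL protein for a 30 min treatment with 10 μM compound. Aliquots were heated for 3 min over 48°C-58°C and pooled before NP-40 was added to 0.5% at 4°C. The supernatant from 21,000xg for 90 min was quantified by TMTpro 16plex LC-MS/MS with channel sums equalised. Values are reported from duplicates as log-two fold change in thermal stability relative to solvent controls.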

vorinostat = compound: O=C(CCCCCCC(=O)Nc1ccccc1)NO [vorinostat]
Procedure, shortened: as §1

silmitasertib = compound: O=C(O)c1ccc2c(c1)nc(Nc1cccc(Cl)c1)c1ccncc12 [silmitasertib]
Procedure, shortened: as §1

[2] = compound: O=C1NC(=O)C(c2cnc3ccccn23)=C1c1cn2c3c(cc(F)cc13)CN(C(=O)N1CCCCC1)CC2
Procedure, shortened: as §1

entospletinib = compound: c1cn2cc(-c3ccc4cn[nH]c4c3)nc(Nc3ccc(N4CCOCC4)cc3)c2n1 [entospletinib]
Procedure, shortened: as §1

UniProt P98196, sequence (P98196 whole entry, looked up): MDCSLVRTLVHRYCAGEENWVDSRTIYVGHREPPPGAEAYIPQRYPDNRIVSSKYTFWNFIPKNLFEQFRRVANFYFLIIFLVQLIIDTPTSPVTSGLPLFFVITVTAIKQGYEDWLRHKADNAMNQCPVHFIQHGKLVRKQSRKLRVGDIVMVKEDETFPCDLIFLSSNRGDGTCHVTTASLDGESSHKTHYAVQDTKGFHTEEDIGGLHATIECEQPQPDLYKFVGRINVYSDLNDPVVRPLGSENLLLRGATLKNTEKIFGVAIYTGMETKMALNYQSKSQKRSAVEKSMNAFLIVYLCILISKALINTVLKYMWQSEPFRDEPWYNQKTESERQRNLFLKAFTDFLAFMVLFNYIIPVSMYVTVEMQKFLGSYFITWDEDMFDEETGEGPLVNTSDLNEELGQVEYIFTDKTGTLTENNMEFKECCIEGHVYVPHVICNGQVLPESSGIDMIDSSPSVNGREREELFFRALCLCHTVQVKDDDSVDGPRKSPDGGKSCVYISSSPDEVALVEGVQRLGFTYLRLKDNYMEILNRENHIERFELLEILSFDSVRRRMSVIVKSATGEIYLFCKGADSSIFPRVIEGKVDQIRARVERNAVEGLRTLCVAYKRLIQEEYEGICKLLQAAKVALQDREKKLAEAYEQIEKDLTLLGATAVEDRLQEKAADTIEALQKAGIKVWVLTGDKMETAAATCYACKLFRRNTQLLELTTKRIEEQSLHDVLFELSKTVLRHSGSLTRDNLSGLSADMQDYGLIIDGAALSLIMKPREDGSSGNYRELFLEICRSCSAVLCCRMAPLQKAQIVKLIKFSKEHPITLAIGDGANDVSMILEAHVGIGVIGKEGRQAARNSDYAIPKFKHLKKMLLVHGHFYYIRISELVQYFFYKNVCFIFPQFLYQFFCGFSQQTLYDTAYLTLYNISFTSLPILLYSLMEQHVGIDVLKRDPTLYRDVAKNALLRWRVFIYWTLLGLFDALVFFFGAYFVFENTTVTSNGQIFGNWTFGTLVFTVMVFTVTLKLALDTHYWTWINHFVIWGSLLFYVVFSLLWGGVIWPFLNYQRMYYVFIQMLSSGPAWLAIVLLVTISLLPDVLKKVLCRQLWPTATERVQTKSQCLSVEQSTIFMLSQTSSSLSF
UniProt P40227, sequence (P40227 whole entry, looked up): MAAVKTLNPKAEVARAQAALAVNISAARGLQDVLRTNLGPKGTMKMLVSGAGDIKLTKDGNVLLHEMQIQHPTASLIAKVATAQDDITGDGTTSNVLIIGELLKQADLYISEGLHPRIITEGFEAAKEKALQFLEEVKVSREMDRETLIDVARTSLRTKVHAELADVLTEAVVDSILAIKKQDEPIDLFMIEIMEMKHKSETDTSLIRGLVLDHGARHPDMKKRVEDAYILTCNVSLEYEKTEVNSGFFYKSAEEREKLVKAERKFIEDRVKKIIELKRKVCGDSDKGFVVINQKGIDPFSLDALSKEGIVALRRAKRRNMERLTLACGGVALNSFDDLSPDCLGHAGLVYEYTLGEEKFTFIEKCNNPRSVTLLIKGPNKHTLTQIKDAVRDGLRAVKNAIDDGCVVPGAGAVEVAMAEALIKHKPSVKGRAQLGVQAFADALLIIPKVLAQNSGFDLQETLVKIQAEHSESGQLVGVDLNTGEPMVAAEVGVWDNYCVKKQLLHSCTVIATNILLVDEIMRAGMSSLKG
UniProt Q14839, sequence (Q14839 whole entry, looked up): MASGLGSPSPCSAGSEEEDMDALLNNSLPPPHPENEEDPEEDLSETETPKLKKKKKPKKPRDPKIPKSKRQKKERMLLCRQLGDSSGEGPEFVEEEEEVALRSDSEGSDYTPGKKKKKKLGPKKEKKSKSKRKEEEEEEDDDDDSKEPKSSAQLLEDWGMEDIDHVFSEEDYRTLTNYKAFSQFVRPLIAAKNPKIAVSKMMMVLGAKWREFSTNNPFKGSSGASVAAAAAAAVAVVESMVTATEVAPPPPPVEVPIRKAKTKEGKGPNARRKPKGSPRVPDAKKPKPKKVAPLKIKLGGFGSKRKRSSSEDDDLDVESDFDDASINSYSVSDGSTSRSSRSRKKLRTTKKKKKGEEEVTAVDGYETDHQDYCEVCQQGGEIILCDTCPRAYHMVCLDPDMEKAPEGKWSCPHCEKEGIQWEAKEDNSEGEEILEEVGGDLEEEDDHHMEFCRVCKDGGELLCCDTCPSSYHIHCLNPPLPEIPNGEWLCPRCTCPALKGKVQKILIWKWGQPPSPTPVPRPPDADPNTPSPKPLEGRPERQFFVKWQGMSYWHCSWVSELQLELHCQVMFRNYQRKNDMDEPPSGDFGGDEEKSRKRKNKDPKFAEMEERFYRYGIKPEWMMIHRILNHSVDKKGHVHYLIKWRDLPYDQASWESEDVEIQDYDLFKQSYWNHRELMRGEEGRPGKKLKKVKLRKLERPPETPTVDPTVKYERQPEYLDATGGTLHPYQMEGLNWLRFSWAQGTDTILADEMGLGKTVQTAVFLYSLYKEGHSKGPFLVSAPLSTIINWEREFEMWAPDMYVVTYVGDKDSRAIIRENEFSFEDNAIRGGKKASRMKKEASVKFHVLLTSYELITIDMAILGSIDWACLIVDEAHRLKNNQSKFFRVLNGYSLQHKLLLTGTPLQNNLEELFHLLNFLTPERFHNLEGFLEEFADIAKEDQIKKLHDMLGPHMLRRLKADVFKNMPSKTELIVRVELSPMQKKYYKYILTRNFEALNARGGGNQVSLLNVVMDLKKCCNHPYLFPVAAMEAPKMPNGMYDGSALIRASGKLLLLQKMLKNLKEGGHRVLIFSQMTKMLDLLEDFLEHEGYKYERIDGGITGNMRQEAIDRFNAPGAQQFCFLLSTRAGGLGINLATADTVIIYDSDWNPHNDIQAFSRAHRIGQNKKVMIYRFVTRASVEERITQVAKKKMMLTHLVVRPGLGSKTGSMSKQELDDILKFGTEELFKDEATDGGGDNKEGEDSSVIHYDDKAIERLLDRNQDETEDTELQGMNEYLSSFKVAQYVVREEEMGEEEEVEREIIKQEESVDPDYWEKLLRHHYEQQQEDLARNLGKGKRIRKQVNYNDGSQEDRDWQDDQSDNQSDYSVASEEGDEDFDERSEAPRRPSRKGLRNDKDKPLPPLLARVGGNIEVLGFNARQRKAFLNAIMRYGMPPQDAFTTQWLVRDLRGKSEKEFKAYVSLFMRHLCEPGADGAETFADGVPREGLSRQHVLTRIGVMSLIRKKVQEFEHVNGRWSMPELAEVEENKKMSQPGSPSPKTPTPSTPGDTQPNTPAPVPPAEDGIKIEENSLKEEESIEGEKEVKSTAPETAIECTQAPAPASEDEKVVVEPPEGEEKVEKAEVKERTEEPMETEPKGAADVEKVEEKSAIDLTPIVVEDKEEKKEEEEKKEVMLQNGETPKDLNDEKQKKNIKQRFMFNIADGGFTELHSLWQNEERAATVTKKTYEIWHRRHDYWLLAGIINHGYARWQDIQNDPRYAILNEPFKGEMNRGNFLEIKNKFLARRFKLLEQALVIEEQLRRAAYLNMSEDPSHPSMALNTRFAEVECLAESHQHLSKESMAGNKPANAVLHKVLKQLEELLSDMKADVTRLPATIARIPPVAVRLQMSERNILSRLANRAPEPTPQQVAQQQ
UniProt P56945, sequence (P56945 whole entry, looked up): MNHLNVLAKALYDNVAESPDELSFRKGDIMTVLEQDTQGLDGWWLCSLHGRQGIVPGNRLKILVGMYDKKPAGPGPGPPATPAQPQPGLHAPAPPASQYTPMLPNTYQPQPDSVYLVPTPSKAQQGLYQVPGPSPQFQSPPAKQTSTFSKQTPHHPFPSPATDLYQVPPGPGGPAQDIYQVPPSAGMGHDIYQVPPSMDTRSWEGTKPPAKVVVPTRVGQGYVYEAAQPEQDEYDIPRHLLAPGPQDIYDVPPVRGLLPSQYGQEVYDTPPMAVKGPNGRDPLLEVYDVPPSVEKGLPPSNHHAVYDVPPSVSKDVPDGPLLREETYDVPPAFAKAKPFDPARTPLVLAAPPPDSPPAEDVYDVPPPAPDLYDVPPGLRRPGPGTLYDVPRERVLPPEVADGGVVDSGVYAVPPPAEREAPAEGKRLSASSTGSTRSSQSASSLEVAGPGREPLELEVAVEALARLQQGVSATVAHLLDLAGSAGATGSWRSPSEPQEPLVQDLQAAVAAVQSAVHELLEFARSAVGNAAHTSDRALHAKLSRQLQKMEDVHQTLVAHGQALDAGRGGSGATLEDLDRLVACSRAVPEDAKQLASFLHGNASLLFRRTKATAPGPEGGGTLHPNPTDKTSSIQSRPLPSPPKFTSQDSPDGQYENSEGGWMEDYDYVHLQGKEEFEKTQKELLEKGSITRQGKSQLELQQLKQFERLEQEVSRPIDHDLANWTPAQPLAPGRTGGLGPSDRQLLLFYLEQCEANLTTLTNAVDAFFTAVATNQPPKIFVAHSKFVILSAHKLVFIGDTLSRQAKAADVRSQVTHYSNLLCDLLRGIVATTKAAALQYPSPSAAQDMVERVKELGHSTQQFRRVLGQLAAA
UniProt Q9NXV6, sequence (Q9NXV6 whole entry, looked up): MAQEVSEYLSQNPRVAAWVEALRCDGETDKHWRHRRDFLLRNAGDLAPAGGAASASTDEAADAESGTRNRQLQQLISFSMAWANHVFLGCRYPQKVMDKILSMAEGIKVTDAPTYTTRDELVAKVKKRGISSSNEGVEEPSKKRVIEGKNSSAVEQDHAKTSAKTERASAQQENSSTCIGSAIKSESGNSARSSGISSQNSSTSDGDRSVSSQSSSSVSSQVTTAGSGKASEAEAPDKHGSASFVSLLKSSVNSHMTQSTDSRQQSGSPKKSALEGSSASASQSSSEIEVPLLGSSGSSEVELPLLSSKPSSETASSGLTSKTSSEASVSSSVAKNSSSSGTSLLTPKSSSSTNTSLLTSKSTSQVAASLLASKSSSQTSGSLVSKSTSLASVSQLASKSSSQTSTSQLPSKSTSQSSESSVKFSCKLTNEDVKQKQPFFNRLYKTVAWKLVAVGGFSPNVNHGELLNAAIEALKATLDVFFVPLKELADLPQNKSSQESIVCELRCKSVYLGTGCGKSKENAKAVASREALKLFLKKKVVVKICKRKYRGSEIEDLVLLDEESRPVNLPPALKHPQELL

Target	log2 fold change [1]	log2 fold change (vorinostat)	log2 fold change (silmitasertib)	log2 fold change [2]	log2 fold change (entospletinib)
CAPN15 (UniProt O75808)	0.028	-0.504 (active)	-0.016	-0.081	-0.043
CDKN1B (UniProt P46527)	0.062	-0.011	0.048	-0.067	-0.028
CHD4 isoform 2 (UniProt Q14839)	0.023	-0.284 (active)	-0.006	0.015	-0.01
CACUL1 (UniProt Q86Y37)	0.176	-0.543 (active)	0.024	-0.081	-0.056
ATRIP (UniProt Q8WXE1)	-0.088	-0.28	0.229	0.039	-0.009
CBX1 (UniProt P83916)	0.029	0.092	-0.046	-0.01	-0.018
BRAF (UniProt P15056)	-0.001	-0.339	0.061	-0.008	0.037
CDC45 isoform 3 (UniProt O75419)	-0.021	-0.487 (active)	0.012	0.015	0.03
ATG4A (UniProt Q8WYN0)	-0.059	-0.543 (active)	0.034	0.001	0.004
CBFA2T3 (UniProt O75081)	-0.004	-0.4 (active)	0.009	-0.019	-0.012
CARD11 (UniProt Q9BXL7)	-0.113	-0.406 (active)	0.001	0.004	-0.031
BCAR1 isoform 6 (UniProt P56945)	0.056	-0.032	0.002	-0.004	-0.083
CDKN2AIP (UniProt Q9NXV6)	-0.005	0.072	-0.037	-0.022	0.013
CCPG1 isoform 5 (UniProt Q9ULG6)	-0.022	0.043	-0.012	-0.025	0
BAHCC1 (UniProt Q9P281)	0.009	-0.082	-0.086	-0.158	-0.069
ATP11A (UniProt P98196)	0.168	-0.265 (active)	0.106	0.009	-0.054
CCT6A (UniProt P40227)	0.004	0.049	-0.005	0.012	0.024
